# Results taken from PubChem BioAssay (NCI).
# This is part of a sample that, as a whole, favours compounds with a hit. Of some 79,000 tested, about 15% had one in any assay. Unmarked numbers belong to inactive results. Activity calls are given as the source filed them. No stated cut-off is given here; in the data, active means growth inhibition above about 70%; inactive means the rest.
# Assays:
# [1] = NCI Yeast Anticancer Drug Screen. Data for the rad50 strain (AID 155);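 further: 0% = growth of vehicle-only cultures of the same strain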; settings: S. cerevisiae rad50 strain growth inhibition, hits give high values
# Method in brief: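 Yeast carrying a defined DNA repair defect were exposed to test compounds, and growth was compared with vehicle-treated controls to give percent inhibition.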
# [2] = NCI Yeast Anticancer Drug Screen. Data for the mec2-1 strain (AID 157); settings: S. cerevisiae mec2-1 strain, hits give high values
# Method in brief: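 Compounds were applied to mec2-1 yeast cells. Their growth was then compared with that of vehicle-treated cultures to give growth inhibition.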
# [3] = NCI Yeast Anticancer Drug Screen. Data for the sgs1 mgt1 strain (AID 161);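 further: 0% = growth of cultures given vehicle only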; settings: S. cerevisiae sgs1 mgt1 strain, hits give high values
# Method in brief: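 Compounds are added to genetically altered yeast, and growth is compared with cultures given vehicle alone to give percent inhibition.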
# [4] = NCI Yeast Anticancer Drug Screen. Data for the cln2 rad14 strain (AID 165);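 further: 0% = growth equal to vehicle treated cultures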; settings: S. cerevisiae cln2 rad14 strain, hits give high values
# Method in brief: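 Strain: cln2 rad14 yeast, altered in cell cycle control and DNA damage repair. Read-out: growth inhibition vs vehicle.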
# [5] = NCI Yeast Anticancer Drug Screen. Data for the bub3 strain (AID 167); settings: S. cerevisiae bub3 mutant strain, hits give high values
# Method in brief: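 Compounds were applied to a genetically altered yeast strain carrying a cell-cycle control defect. Growth inhibition was scored against vehicle-treated controls.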
# [6] = NCI Yeast Anticancer Drug Screen. Data for the mlh1 rad18 strain (AID 175); settings: S. cerevisiae mlh1 rad18 strain growth inhibition, hits give high values
# Method in brief: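 A repair-deficient yeast strain is exposed to test compound, and growth is scored relative to vehicle-treated controls.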
# [7] = at 5.0 µM (retest, dose inferred, filed as 0.5)
# [8] = at 50.0 µM (retest, dose inferred, filed as 5.0)
SMILES,"growth inhibition [1, 7]","growth inhibition [1, 8]",growth inhibition ([1]; at 50.0 µM),"growth inhibition [2, 7]","growth inhibition [2, 8]",growth inhibition ([2]; at 50.0 µM),"growth inhibition [3, 7]","growth inhibition [3, 8]",growth inhibition ([3]; at 50.0 µM),"growth inhibition [4, 7]","growth inhibition [4, 8]",growth inhibition ([4]; at 50.0 µM),"growth inhibition [5, 7]","growth inhibition [5, 8]",growth inhibition ([5]; at 50.0 µM),"growth inhibition [6, 7]","growth inhibition [6, 8]",growth inhibition ([6]; at 50.0 µM)
O=C1C=CC(=O)C(Br)C1Br (configuration not stated),-20%,34%,26.1%,-8%,57%,35.3%,-7%,66%,46.3%,2%,10%,19.1%,-1%,52%,71.2% (active),35%,57%,66.2%
O=[N+]([O-])c1ccc(CS(=O)(=O)C(Cl)(Cl)Cl)o1,39%,99% (active),95.5% (active),25%,100% (active),98.5% (active),16%,99% (active),97.5% (active),3%,99% (active),94% (active),8%,98% (active),90.3% (active),18%,99% (active),98.8% (active)
COc1cc(C(CC(=O)N(CCCl)CCCl)c2ccc3c(c2)OCO3)cc(OC)c1OC (configuration not stated),3%,0%,6.9%,0%,-2%,10.1%,13%,2%,20.8%,0%,-15%,25.5%,2%,-2%,-2.7%,-2%,0%,46.1%
Cc1cc([N+](=O)[O-])c2ccccc2[n+]1[O-],99% (active),99% (active),99.1% (active),100% (active),100% (active),99.5% (active),99% (active),99% (active),48.6%,100% (active),100% (active),58.4%,99% (active),99% (active),99.2% (active),100% (active),100% (active),49.8%
Cc1ccc(N=P(c2ccccc2)(c2ccccc2)c2ccccc2)cc1.[Br][Hg][Br],99% (active),99% (active),98.8% (active),100% (active),100% (active),97.6% (active),99% (active),99% (active),98% (active),99% (active),99% (active),98.3% (active),98% (active),99% (active),98.8% (active),99% (active),99% (active),97.1% (active)
C[CH2][Pb]([CH2]C)([CH2]C)[O]C(C)=O,33%,48%,84.8% (active),43%,40%,76% (active),11%,98% (active),86.8% (active),29%,96% (active),52.7%,26%,97% (active),82.4% (active),35%,59%,77.1% (active)
COc1ccc(C[C@H]2NC[C@H](O)[C@H]2OC(C)=O)cc1,34%,99% (active),92.5% (active),29%,99% (active),93.8% (active),27%,99% (active),92.3% (active),43%,99% (active),89.9% (active),27%,99% (active),92.2% (active),51%,98% (active),91% (active)
CC[CH](C)[Sn](=[O])[c]1ccccc1 (configuration not stated),15%,95% (active),81.1% (active),28%,93% (active),80.7% (active),16%,93% (active),21.9%,15%,90% (active),28.1%,10%,96% (active),20.9%,11%,95% (active),75.8% (active)
CNC1C(O)CC(OC2C/C=C(\C)C/C(C)=C/C=C/CCC(C)CNC(=O)/C=C/C=C/C2C)OC1C (configuration not stated),-6%,99% (active),14.4%,19%,100% (active),63.1%,31%,100% (active),98.3% (active),-14%,99% (active),99.2% (active),20%,100% (active),99.5% (active),18%,100% (active),99.1% (active)
CCOP(=O)(OCC)/C(C#N)=C/c1ccc(Br)cc1,-14%,95% (active),92.3% (active),-14%,97% (active),94% (active),-18%,95% (active),92.8% (active),-20%,96% (active),91.6% (active),11%,97% (active),91.8% (active),-19%,97% (active),92% (active)
OC(c1ccccc1)(c1ccccc1)c1ccccn1,-6%,-9%,4.55%,-14%,2%,53.4%,-5%,5%,9.4%,-6%,5%,2.7%,-3%,3%,13.8%,-21%,-5%,-6.2%
CCCC(C)c1ccccc1OP(=S)(S)Oc1ccccc1C(C)CCC (configuration not stated),-3%,-3%,97.3% (active),-2%,-1%,97.8% (active),2%,-2%,97.5% (active),3%,0%,96.5% (active),-5%,0%,95.8% (active),0%,-3%,97.2% (active)
CCC[CH2][Sn]1([CH2]CCC)[O]c2ccccc2[O]1,9%,95% (active),89% (active),23%,94% (active),90.8% (active),13%,94% (active),90.5% (active),0%,92% (active),83.8% (active),35%,95% (active),89.4% (active),11%,96% (active),89.1% (active)
COc1ccc(CC2C(=O)NC(C)C(=O)N(C)C3C(=O)N(C)C(Cc4ccc(O)c(c4)Oc4ccc(cc4)C3O)C(=O)NC(C)C(=O)NC(C)C(=O)N2C)cc1 (configuration not stated) (tested in a mixture with another compound),31%,99% (active),83.2% (active),28%,100% (active),78% (active),37%,99% (active),86.3% (active),41%,98% (active),78.5% (active),34%,99% (active),83.3% (active),32%,98% (active),69.3%
COC1CCCC2OC3(OC)C(OC)CCCC3OC12OC (configuration not stated),3%,-4%,12.2%,-1%,-3%,14.7%,2%,-2%,10.2%,5%,-39%,40.9%,3%,9%,27.2%,-1%,-11%,7.85%
C=CCc1cc(Cl)ccc1OC(=O)N(C)C,5%,-2%,-7.75%,5%,-4%,3.45%,5%,-2%,-6.55%,6%,-1%,-19.3%,0%,-21%,-11.8%,0%,-1%,31.8%
CC(=O)Nc1ccccc1[As](OC(C)=O)c1ccccc1 (configuration not stated),18%,97% (active),99.3% (active),11%,99% (active),99.4% (active),28%,98% (active),99.5% (active),99% (active),84% (active),98.7% (active),-3%,99% (active),99.5% (active),29%,98% (active),99% (active)
[I][Hg][CH2]C1OCCOC1[CH2][Hg][I] (configuration not stated),1%,3%,99.5% (active),-39%,2%,99.7% (active),-1%,2%,99.5% (active),-2%,4%,99.2% (active),-8%,-6%,99.5% (active),-1%,3%,99.2% (active)
S=c1sc(-c2ccccc2)c[se]1,-1%,42%,67%,2%,28%,21.6%,-2%,34%,46.4%,-1%,13%,88.5% (active),-1%,17%,35.1%,-5%,41%,32.9%
